Key:
Conditions in all cases: concentration: 1 μM, replicates: in singlicate; n = 1
FAK = system: T1, FAK
T1 construct: gene PTK2

FER = system: FER
FES = system: FES
FGFR1 = system: FGFR1
FGFR2 = system: FGFR2
FGFR3 = system: FGFR3
FGFR4 = system: FGFR4
FGR = system: FGR
FLT1 = system: FLT1
FLT3-autoinhibited = system: FLT3-autoinhibited
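Also: KINOMEscan kinase panel screen.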

| Structure (SMILES) | %Inh (FAK) [%] | %Inh (FER) [%] | %Inh (FES) [%] | %Inh (FGFR1) [%] | %Inh (FGFR2) [%] | %Inh (FGFR3) [%] | %Inh (FGFR4) [%] | %Inh (FGR) [%] | %Inh (FLT1) [%] | %Inh (FLT3-autoinhibited) [%] |
| --- | --- | --- | --- | --- | --- | --- | --- | --- | --- | --- |
| Cc1ccc(NC(=O)Nc2cccc(Cl)c2)cc1-c1ccc(C(=O)Nc2ccncc2)cc1 [GSK1398468] | 0 | 6 | 9 | 0 | 0 | 7 | 5 | 30 | 25 | 14 |
| Cc1cc(N2Cc3ccccc3C2)nc(Nc2ccc(S(=O)(=O)N3CCOCC3)cc2)n1.Cl [GSK1669917] | 0 | 25 | 9 | 0 | 11 | 15 | 1 | 0 | 9 | 0 |
| Cc1cccc(-c2nc(C)cc(Nc3ccncc3)n2)n1 [GSK257997] | 0 | 42 | 0 | 7 | 14 | 16 | 0 | 8 | 32 | 0 |
| Cc1cccc(-c2nc(Nc3ccc4[nH]ncc4c3)c3ccccc3n2)n1 [GW857175] | 0 | 11 | 0 | 5 | 0 | 0 | 0 | 0 | 12 | 32 |
| COc1ccccc1CNC(=O)c1cc(C(=O)c2ccccc2C)c[nH]1 [GSK364507] | 0 | 8 | 0 | 0 | 16 | 4 | 11 | 23 | 18 | 0 |
| O=C(Nc1ccccc1)Nc1cccc(Oc2ccc3nccn3n2)c1 | 0 | 0 | 0 | 13 | 9 | 0 | 0 | 18 | 96.8 | 0 |
| Cc1cccc(-c2nc(Nc3ccncc3)c3ccccc3n2)n1 [GW855857] | 31 | 0 | 13 | 5 | 7 | 2 | 6 | 31 | 0 | 0 |
| CS(=O)(=O)c1ccc(-c2c(-c3ncn[nH]3)sc(N3CCOCC3)c2C#N)cc1 | 0 | 14 | 42 | 32 | 9 | 5 | 0 | 40 | 13 | 2 |

— paper PMC5540273 (PLoS ONE, 2017)
